Active and inactive are the calls of the source. No rule for the calls is given here.
Molecular target: Pantothenate synthetase (Mycobacterium tuberculosis (strain ATCC 25618 / H37Rv)) (UniProt P9WIL5)
Test: Recombinant Mtb pantothenate synthetase (PanC) inhibitors, coupled enzyme, confirmatory (AID 375);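 also: 0% = full reaction with vehicle and 100% = no enzyme background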
Conditions: coupled enzyme assay; at 10 µM, active compounds read high

Chain of Pantothenate synthetase (Mycobacterium tuberculosis (strain ATCC 25618 / H37Rv)) (P9WIL5 whole entry, looked up): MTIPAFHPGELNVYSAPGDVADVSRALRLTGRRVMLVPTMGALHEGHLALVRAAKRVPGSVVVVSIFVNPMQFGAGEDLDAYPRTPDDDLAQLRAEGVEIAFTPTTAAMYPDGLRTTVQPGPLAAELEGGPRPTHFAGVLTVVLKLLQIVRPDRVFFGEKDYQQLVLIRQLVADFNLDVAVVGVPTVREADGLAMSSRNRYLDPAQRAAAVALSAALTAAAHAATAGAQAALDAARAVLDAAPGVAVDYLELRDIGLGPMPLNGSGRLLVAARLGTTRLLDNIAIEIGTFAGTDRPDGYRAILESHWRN

Row | SMILES | inhibition
1 | CC(c1ccco1)N(Cc1ccco1)C(=O)Nc1ccccc1 (stereo not given) | 0% (inactive)
2 | CCOC(=O)C1(C)NC(c2ccc(OC)c(OC)c2)C2C(=O)N(CC)C(=O)C21 (stereo not given) | 9% (inactive)
3 | Cc1ccc(C)c(-n2c(Cc3cc(=O)[nH]c(=O)[nH]3)nnc2SCC(=O)NCc2ccco2)c1 | 0% (inactive)
4 | CCCCC[C@H](O)/C=C/C1=C(CCCCCCC(=O)O)C(=O)CC1 | 0% (inactive)
5 | CCOC(=O)CSc1nc2ccccc2c(=O)n1CCN1CCOCC1 | 0% (inactive)
6 | CC(C)CN(C(=O)c1ccc(=O)n(C)n1)c1nc2ccccc2s1 | 0% (inactive)
7 | C=CCSc1nnc(-c2ccc(Cl)cc2Cl)o1 | 5% (inactive)
8 | CCOC(=O)N1CCN(CC(=O)c2c(C)[nH]c3ccccc23)CC1 | 0% (inactive)
9 | CCCCC[C@H](O)/C=C/[C@H]1C=CC(=O)[C@@H]1C/C=C\CCCC(=O)O | 0% (inactive)
10 | CC1CC(C)CN(CCCNC(=O)c2ccc3c(c2)NC(=O)C(N2CCCCC2)S3)C1 (stereo not given) | 0% (inactive)
11 | O=C(CN(C(=O)CCC(=O)Nc1nccs1)c1ccccc1F)NCC1CCCO1 (stereo not given) | 2% (inactive)
12 | COc1ccc(OCc2nc(N)nc(Nc3cccc(C)c3C)n2)cc1 | 1% (inactive)
13 | Cc1ccc(-c2csc3nnc(SCC(=O)NCc4ccco4)n23)cc1 | 2% (inactive)
14 | O=C(CC(=O)c1cc(Cl)ccc1O)c1ccccc1 | 0% (inactive)
15 | CC(=O)Nc1ccc2c(c1)nc(CCNC(=O)c1ccccc1)n2C | 0% (inactive)
16 | COc1cc2c(cc1OC)CN(C(=O)COc1ccc(C#N)cc1)CC2 | 0% (inactive)
17 | O=C(Nc1ccccc1C(=O)O)c1cccc(NC(=O)c2ccc(Br)o2)c1 | 0% (inactive)
18 | CCc1ccccc1N=C1SCC(=O)N1C | 0% (inactive)
19 | CNS(=O)(=O)c1cccc(C(=O)OCC(=O)c2cc(C)n(-c3ccc4c(c3)OCO4)c2C)c1 | 0% (inactive)
20 | CCOC(=O)c1ccc(COC(=O)CCc2nc3ccccc3[nH]c2=O)o1 | 0% (inactive)

Row | SMILES | inhibition
21 | CCOc1ccc(N(CC(=O)Nc2ccc(F)c(F)c2)S(=O)(=O)c2c(C)noc2C)cc1 | 4% (inactive)
22 | C=CCn1c(SCc2cc(=O)n3ccsc3n2)nnc1C1CCCCC1 | 0% (inactive)
23 | c1ccc(CNc2c3c(nc4ncnn24)CCCC3)nc1 | 0% (inactive)
24 | CC1=C(C(=O)OC2CCCC2)C(c2ccc(C)o2)C2=C(CC(c3cccs3)CC2=O)N1 (stereo not given) | 0% (inactive)
25 | c1csc(-c2nc3nc4ccccc4nc3n2Cc2ccc3c(c2)OCO3)c1 | 0% (inactive)
26 | N#CCCn1cnc2ccccc21 | 0% (inactive)
27 | O=c1oc2ccccc2n1CCn1c2ccccc2c2nc3ccccc3nc21 | 0% (inactive)
28 | COc1cccc2c(=O)c3c(cnn3C)n(C)c12 | 0% (inactive)
29 | CC(NC(=O)NCCCC(=O)O)(C(F)(F)F)C(F)(F)F | 0% (inactive)
30 | CSCCC(N=CC1=C(O)CC(C)(C)CC1=O)C(=O)O (stereo not given) | 2% (inactive)
31 | Cc1cc(=O)n(C)c(=O)n1CCCCCN1CCCC1 | 0% (inactive)
32 | O=C(c1cc(-c2ccco2)nn1-c1cccc(Cl)c1)N1CCCCC1 | 8% (inactive)
33 | CC1CCCCC1NC(=O)CN1CCN(Cc2ccccc2Cl)C1=O (stereo not given) | 0% (inactive)
34 | C/C(N)=C(/C#N)C(=O)CSc1nnc(Nc2cccc(C)c2)s1 | 0% (inactive)
35 | COc1ccccc1N1CCN(C(=O)CCNS(=O)(=O)c2ccc3c(c2)CCC(=O)N3)CC1 | 0% (inactive)
36 | COc1ccccc1-c1nc(C#N)c(N2CCN(c3ccccc3)CC2)o1 | 0% (inactive)
37 | O=C(Nc1ccc(S(=O)(=O)Nc2ccc(Cl)cc2)cc1)C1CCCO1 (stereo not given) | 4% (inactive)
38 | CCn1c(C(C#N)/C(=N\S(=O)(=O)c2cccs2)c2ccccc2)nc2ccccc21 (stereo not given) | 6% (inactive)
39 | CC(=O)O[C@]1(C(C)=O)CC[C@H]2[C@@H]3C=C(Cl)C4=CC(=O)CC[C@]4(C)[C@H]3CC[C@@]21C | 0% (inactive)
40 | Cc1c(NC(=O)CCc2ccc(S(=O)(=O)N3CCOCC3)cc2)c(=O)n(-c2ccccc2)n1C | 2% (inactive)
